Data on 9 molecules can be found in PubChem BioAssay (NCI).

Structures are written as SMILES. Compounds without any hit were thinned out: in the full panel of roughly 83,000, 20% have a hit.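 Treatment: one concentration, 48 hours, 96-well format. Scoring: percent growth, with anything below 10 considered active.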 A number with no mark means an inactive call. Active and inactive are the calls of the source.

Assay in all cases: NCI-60 one-dose screen, 48 h (100 = growth as untreated, 0 = no growth, -100 = all killed)
The subject of one assay is SK-MEL-2 melanoma. Conditions: 10 µM.
The next assay concerns SN12C renal. As to conditions: 10 µM unless noted.
The next assay concerns UO-31 renal. As to conditions: 10 µM unless noted.
A further assay relates to TK-10 renal. Conditions: 10 µM unless noted.
A further assay concerns ACHN renal. Conditions: 10 µM unless noted.
The test system of a further assay is CAKI-1 renal. Conditions: 10 µM unless noted.
The test system of a further assay is A498 renal. As to conditions: 10 µM unless noted.
A further assay concerns CCRF-CEM leukemia. Conditions: 10 µM unless noted.
In another assay the test system is MOLT-4 leukemia. As to conditions: 10 µM unless noted.
The next assay relates to SR leukemia. As to conditions: 10 µM unless noted.
The next assay relates to RPMI-8226 leukemia. Conditions: 10 µM unless noted.
The next assay has as its system OVCAR-8 ovarian. Conditions: 10 µM unless noted.
The next assay relates to OVCAR-5 ovarian. As to conditions: 10 µM unless noted.
Another assay relates to OVCAR-4 ovarian. Conditions: 10 µM unless noted.
The subject of another assay is SK-OV-3 ovarian. As to conditions: 10 µM unless noted.
The next assay deals with IGROV1 ovarian. Conditions: 10 µM unless noted.
The test system of another assay is OVCAR-3 ovarian. Conditions: 10 µM unless noted.
For a further assay, the system named is HS 578T breast. As to conditions: 10 µM.
The test system of a further assay is NCI/ADR-RES ovarian. Conditions: 10 µM unless noted.
Another assay has as its system EKVX NSCLC. Conditions: 10 µM unless noted.

In the case of `Cc1ccc(-c2cc3c(SCC(=O)Nc4cc(C(F)(F)F)ccc4Cl)nccn3n2)cc1`, the growth was 85.4% in the assay with SK-MEL-2 melanoma; 73.6% in the assay on SN12C renal; 30.4% with UO-31 renal; 91.3% in the assay on TK-10 renal; 40.4% with ACHN renal; 30.2% with CAKI-1 renal. For the same molecule, the growth was 71.3% in the assay on A498 renal; 20.3% in the assay with CCRF-CEM leukemia; 5.39% (active) with MOLT-4 leukemia; -10.2% (active) in the assay with SR leukemia; -12.5% (active) with RPMI-8226 leukemia; 33.1% with OVCAR-8 ovarian. Moreover, the growth with OVCAR-5 ovarian was 84.7%; in the assay with OVCAR-4 ovarian, 38.1%; in the assay with SK-OV-3 ovarian, 84.3%; in the assay on IGROV1 ovarian, 52.7%; in the assay with OVCAR-3 ovarian, 82.3%; in the assay with HS 578T breast it was 87%. Besides, the growth with NCI/ADR-RES ovarian was 42.5%.

With `COc1ccc(C(=O)c2cc(OC)c(OC)c(OC)c2)cc1/C=C/C(=O)c1ccc(F)cc1`, the growth in the assay on EKVX NSCLC was 90.1%; in the assay with SN12C renal, 64.7%; in the assay on UO-31 renal, 56.3%; with TK-10 renal it was 82.9%; in the assay with ACHN renal it was -70.3% (active); in the assay on CAKI-1 renal, 81.5%. The growth with A498 renal was 80.9%; in the assay on CCRF-CEM leukemia, 2.64% (active); in the assay on MOLT-4 leukemia, 0.641% (active); with SR leukemia it was 3.26% (active); in the assay on RPMI-8226 leukemia, 23.3%; in the assay with OVCAR-8 ovarian, 53.3%. The growth is 1.82% (active) with OVCAR-5 ovarian; 77.8% in the assay on OVCAR-4 ovarian; 93.5% in the assay on SK-OV-3 ovarian; 91.7% in the assay on IGROV1 ovarian; 61.4% in the assay on OVCAR-3 ovarian; 98% with HS 578T breast. Further, in the assay on NCI/ADR-RES ovarian, the growth was 31.1%.

Take `COc1cccc(Nc2ncnn3ccc(CN4CC[C@@H](N)[C@H](O)C4)c23)c1`: the growth with EKVX NSCLC is 23.8%; with SN12C renal it was 18.9%; with UO-31 renal, -34.3% (active); in the assay with TK-10 renal it was -35.3% (active); in the assay on ACHN renal, 2.8% (active); in the assay on CAKI-1 renal it was -13.5% (active). The growth was -38.1% (active) in the assay with A498 renal; 66.2% in the assay with CCRF-CEM leukemia; 17.6% with MOLT-4 leukemia; 20.1% in the assay with SR leukemia; 65.7% in the assay on RPMI-8226 leukemia; 27.5% in the assay on OVCAR-8 ovarian. The growth in the assay on OVCAR-5 ovarian is 25.5%; in the assay with OVCAR-4 ovarian, 61%; in the assay on SK-OV-3 ovarian, -41.4% (active); with IGROV1 ovarian, -19% (active); with OVCAR-3 ovarian, 44.1%.

Turning to `ClCc1ccc(-c2ccc(Cn3cnc4c(Cl)nc(Cl)nc43)cc2)cc1`, the growth in the assay on SK-MEL-2 melanoma was 46.1%; in the assay with EKVX NSCLC, -57.9% (active); in the assay with TK-10 renal, -67.8% (active); in the assay with ACHN renal, -21% (active); with CAKI-1 renal, -98.8% (active); with CCRF-CEM leukemia it was -31.1% (active). The growth in the assay with MOLT-4 leukemia was 4.29% (active); in the assay on SR leukemia it was 8.65% (active); in the assay with RPMI-8226 leukemia it was -47.4% (active); with OVCAR-8 ovarian, -40% (active); in the assay on OVCAR-5 ovarian it was 57.8%; with OVCAR-4 ovarian, 21.7%. For the same molecule, the growth with SK-OV-3 ovarian was 87.8%; in the assay with IGROV1 ovarian, -64.4% (active); in the assay on OVCAR-3 ovarian it was -93.1% (active); in the assay on NCI/ADR-RES ovarian it was 20.8%.

As for `CN1CCC(CNc2ccc3ncc(-c4cccc(OC(F)(F)F)c4)n3n2)CC1`, the growth with EKVX NSCLC is 4.31% (active); in the assay on SN12C renal, -81.2% (active); in the assay on UO-31 renal, -95.1% (active); in the assay on TK-10 renal, -4.7% (active); in the assay on ACHN renal, -54.7% (active); in the assay with CAKI-1 renal, -62.8% (active). In addition, the growth is -79.8% (active) with A498 renal; -5.49% (active) with CCRF-CEM leukemia; -5.02% (active) in the assay on MOLT-4 leukemia; -19.4% (active) in the assay with SR leukemia; -45.3% (active) in the assay with RPMI-8226 leukemia; 0.791% (active) in the assay on OVCAR-8 ovarian. In addition, the growth was -32.8% (active) in the assay with OVCAR-5 ovarian; -1.72% (active) in the assay on OVCAR-4 ovarian; -1.52% (active) in the assay with SK-OV-3 ovarian; -60.4% (active) with IGROV1 ovarian; -26.6% (active) with OVCAR-3 ovarian.

`COC(=O)[C@H](C)NC(=O)[C@@H](OC)[C@@H]1Cc2cc3cc(OC4CC(OC5CC(O)C(O)C(C)O5)C(O)C(C)O4)c(C)c(O)c3c(O)c2C(=O)[C@H]1OC1CC(OC2CC(OC3CC(C)(O)C(O)C(C)O3)C(O)C(C)O2)C(O)C(C)O1` (stereo not given in full): the growth in the assay on EKVX NSCLC was 21.9%; with SN12C renal, 11.5%; with UO-31 renal, 5.72% (active); in the assay on TK-10 renal it was 13.1%; in the assay on ACHN renal, -1.98% (active); in the assay on CAKI-1 renal, 27.5%. In addition, the growth in the assay on A498 renal was -66.5% (active); in the assay on CCRF-CEM leukemia, 14.5%; in the assay with MOLT-4 leukemia it was 0.969% (active); in the assay on SR leukemia, 7.81% (active); with RPMI-8226 leukemia, -5.91% (active); with OVCAR-8 ovarian, 9.19% (active). The growth in the assay on OVCAR-5 ovarian is 13.5%; in the assay with OVCAR-4 ovarian, 0.165% (active); with SK-OV-3 ovarian, 22.6%; with IGROV1 ovarian it was 22.8%; in the assay with OVCAR-3 ovarian, 5.02% (active); in the assay on HS 578T breast, -7.37% (active). In the assay on NCI/ADR-RES ovarian, the growth is 75.4%.

Regarding `COc1cccc2cc(-c3nc(C4CCC(C(=O)O)CC4)n4ncnc(N)c34)[nH]c12` (stereo not given), the growth in the assay with EKVX NSCLC was 11.6%; with SN12C renal it was 14%; in the assay on UO-31 renal, -12.4% (active); in the assay on TK-10 renal it was -22.3% (active); with ACHN renal, 4.68% (active); in the assay with CAKI-1 renal it was -22.7% (active). Also, the growth is -50.6% (active) in the assay on A498 renal; 9.93% (active) in the assay with CCRF-CEM leukemia; 15.2% with MOLT-4 leukemia; 7.63% (active) in the assay with SR leukemia; 7.52% (active) with RPMI-8226 leukemia; 1.18% (active) in the assay with OVCAR-8 ovarian. Moreover, the growth in the assay on OVCAR-5 ovarian is 25.6%; in the assay on OVCAR-4 ovarian, -23.4% (active); in the assay with SK-OV-3 ovarian it was -26% (active); with IGROV1 ovarian, -12.9% (active); in the assay on OVCAR-3 ovarian, 12.3%.

For `COc1ccc(C(=O)N2c3ccccc3Sc3ccccc32)c(F)c1`, the growth in the assay with EKVX NSCLC is 44%; with SN12C renal, 60.8%; in the assay on UO-31 renal, 49.2%; in the assay on TK-10 renal, 44.5%; with ACHN renal, 48.4%; with CAKI-1 renal, 45.3%. In addition, the growth in the assay on A498 renal is 2.13% (active); in the assay with CCRF-CEM leukemia, 17%; in the assay with MOLT-4 leukemia, 27.1%; with SR leukemia, 23%; in the assay on RPMI-8226 leukemia, 18.6%; with OVCAR-8 ovarian, 32.3%. For the same molecule, the growth was 62.1% with OVCAR-5 ovarian; 49.2% in the assay on OVCAR-4 ovarian; 38.3% in the assay on SK-OV-3 ovarian; 54.8% in the assay with IGROV1 ovarian; -7.19% (active) with OVCAR-3 ovarian; 15.9% in the assay with HS 578T breast. Also, in the assay on NCI/ADR-RES ovarian, the growth is 1.71% (active).

Consider `Cc1ccccc1N1C(c2ccccc2)=NNC12C=CC(=O)C=C2Cl` (stereo not given), for which the growth with EKVX NSCLC was 111%; in the assay with SN12C renal, 96.3%; with UO-31 renal, 88.8%; with TK-10 renal, 109%; in the assay with ACHN renal it was 100%; in the assay with CAKI-1 renal, 105%. The growth is 109% in the assay on A498 renal; 101% in the assay with CCRF-CEM leukemia; 94.7% in the assay with MOLT-4 leukemia; 90.6% in the assay with SR leukemia; 109% in the assay with RPMI-8226 leukemia; 96.7% in the assay with OVCAR-8 ovarian. Moreover, the growth in the assay with OVCAR-5 ovarian was 87.8%; in the assay on OVCAR-4 ovarian, 117%; in the assay with SK-OV-3 ovarian, 90.2%; in the assay on IGROV1 ovarian, 100%; with OVCAR-3 ovarian, 118%.
